In one experiment the test system is TAB165. The experiment can be described thus: qHTS profiling for inhibitors of Plasmodium falciparum proliferation (AID 504749). Further: nearly all actives have a fitted effect of over 60% in size. Further: potency means the concentration at half of the fitted maximal effect. Conditions: P. falciparum in erythrocytes, SYBR Green DNA, 72 h; series mostly up to 28.7 µM. Put shortly:
(§1)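 Three-day growth assay of blood-stage parasites in erythrocytes (0.3% parasitemia, 2.5% hematocrit) at 37 C, 5% CO2, quantified by SYBR Green DNA staining after overnight detergent lysis.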
Background: Quantitative high-throughput screening tests each substance at several concentrations.

In another experiment the test system is W2. Described as above. Particulars: P. falciparum in erythrocytes, SYBR Green DNA, 72 h; series mostly up to 28.7 µM. Put shortly: as §1
For a further experiment, the system named is KB-3-1. Kind of experiment: Cytotoxic Profiling of Annotated Libraries Using Quantitative High-Throughput Screening (AID 1296008). Further: nearly all actives have a fitted effect of over 60% in size. On max response: on the % scale 0 is the no-effect control and ±100 the full control effect. Conditions: Five cell lines viability, CellTiter-Glo ATP luminescence, 48-72 h; max response: active compounds read low. The method, boiled down: (§2)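 Cytotoxicity was measured as CellTiter-Glo ATP luminescence, read after 10 min at room temperature. Compound treatment of the cells lasted 48 or 72 hr at 37 degrees Celsius in a qHTS format.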
Background: ATP-based viability assays read luminescence as a measure of living cells.

In the next experiment the test system is MCC-13. Kind of experiment: qHTS assay to identify novel small-molecules to repurpose for Merkel cell carcinoma treatment (AID 1296009). Further: nearly all actives have a fitted effect of over 60% in size. Further: potency means the concentration at half of the fitted maximal effect. Conditions: MCC and control cell lines, CellTiter-Glo viability, 72 h; series mostly up to 46 µM. The method, boiled down:
(§3)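 After compound transfer in DMSO, plates were kept 72 hr at 37 degree celsius. Luminescent ATP signal from CellTiter-Glo served as viability measure, normalized against DMSO and no-cell controls.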

Another experiment deals with MCC-26. The experiment is described as above. Particulars: MCC and control cell lines, CellTiter-Glo viability, 72 h; series mostly up to 46 µM. Put shortly: as §3
In a further experiment the test system is MKL-1. The experiment is described as above. Particulars: MCC and control cell lines, CellTiter-Glo viability, 72 h; series mostly up to 46 µM. The method, boiled down:
as §3

Another experiment has as its system CAOV3. Kind of experiment: Primary qHTS to identify gynecologic anti-cancer compounds using libraries of approved drugs and bioactive compounds (AID 1345084). Further: nearly all actives have a fitted effect of over 55% in size. Further: potency means the concentration at half of the fitted maximal effect. Conditions: Gynecologic cancer cell panel viability, ATPlite luminescence, 48 h; series mostly up to 57.5 µM. The method, boiled down: (§4)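 ATP-based viability (ATPlite), 1,000 cells/well, 16 h pre-incubation, 48 h compound at 37 C, 5% CO2, 15 min RT before read.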

In experiment [1] the test system is HaCat. The experiment can be described thus: Cytotoxic Profiling of Annotated Libraries Using Quantitative High-Throughput Screening (AID 1296008). Further: nearly all actives have a fitted effect of over 60% in size. On max response: on the % scale 0 is the no-effect control and ±100 the full control effect. Conditions: Five cell lines viability, CellTiter-Glo ATP luminescence, 48-72 h; max response: active compounds read low. Put shortly: as §2
The test system of another experiment is MKL-2. Kind of experiment: qHTS assay to identify novel small-molecules to repurpose for Merkel cell carcinoma treatment (AID 1296009). Further: nearly all actives have a fitted effect of over 60% in size. Further: potency means the concentration at half of the fitted maximal effect. Conditions: MCC and control cell lines, CellTiter-Glo viability, 72 h; series mostly up to 46 µM. The method, boiled down: as §3
The test system of another experiment is UISO. The description is as above. Conditions: MCC and control cell lines, CellTiter-Glo viability, 72 h; series mostly up to 46 µM. Put shortly:
as §3

Another experiment relates to WaGa. The experiment is described as above. Particulars: MCC and control cell lines, CellTiter-Glo viability, 72 h; series mostly up to 46 µM. Put shortly:
as §3

The subject of the next experiment is C33A. The experiment can be described thus: Primary qHTS to identify gynecologic anti-cancer compounds using libraries of approved drugs and bioactive compounds (AID 1345084). Further: nearly all actives have a fitted effect of over 55% in size. Further: potency means the concentration at half of the fitted maximal effect. Particulars: Gynecologic cancer cell panel viability, ATPlite luminescence, 48 h; series mostly up to 57.5 µM. Put shortly: as §4
The subject of a further experiment is CASKI. The experiment is described as above. Particulars: Gynecologic cancer cell panel viability, ATPlite luminescence, 48 h; series mostly up to 57.5 µM. The method, boiled down: as §4
For the next experiment, the system named is NIH3T3. Kind of experiment: Cytotoxic Profiling of Annotated Libraries Using Quantitative High-Throughput Screening (AID 1296008). Further: nearly all actives have a fitted effect of over 60% in size. On max response: on the % scale 0 is the no-effect control and ±100 the full control effect. Particulars: Five cell lines viability, CellTiter-Glo ATP luminescence, 48-72 h; max response: active compounds read low. The method, boiled down:
as §2

A further experiment deals with Es-2. Kind of experiment: Primary qHTS to identify gynecologic anti-cancer compounds using libraries of approved drugs and bioactive compounds (AID 1345084). Further: nearly all actives have a fitted effect of over 55% in size. Further: potency means the concentration at half of the fitted maximal effect. Particulars: Gynecologic cancer cell panel viability, ATPlite luminescence, 48 h; series mostly up to 57.5 µM. The method, boiled down: as §4
Experiment [2] deals with HACAT. The experiment can be described thus: qHTS assay to identify novel small-molecules to repurpose for Merkel cell carcinoma treatment (AID 1296009). Further: nearly all actives have a fitted effect of over 60% in size. Further: potency means the concentration at half of the fitted maximal effect. Particulars: MCC and control cell lines, CellTiter-Glo viability, 72 h; at 44.8 µM (top of the series) unless noted. Put shortly:
as §3

The subject of a further experiment is HEK293T. Described as above. Conditions: MCC and control cell lines, CellTiter-Glo viability, 72 h; at 44.8 µM (top of the series) unless noted. Put shortly: as §3

Results filed as inconclusive are left out. A number with no mark means an inactive call. The source made the active and inactive calls. The call rests on the fitted dose curve; in most records, active means well fitted curve in the direction sought with a large enough effect; inconclusive means small, poorly fitted or top-dose-only effect, or another doubt; inactive means no such curve, though single readings can be large; an effect the other way counts as inactive or inconclusive.

Potency, max response and outcome data for 19 compounds are collected here from PubChem BioAssay (NCATS).

In the case of `CN(C)/N=N/c1nc[nH]c1C(N)=O`, the Potency entry in the experiment with TAB165, in the experiment on W2, with MCC-13, with MCC-26, with MKL-1 and in the experiment on CAOV3 was “inactive” throughout. The max response in the experiment with KB-3-1 is -8.2%.

As to `CNCC[C@@H](Oc1ccccc1C)c1ccccc1`, the max response was 1.42% in the experiment on HaCat [1] and -7.4% with KB-3-1. Moreover, the Potency entry with MCC-13, with MCC-26, in the experiment with MKL-1, in the experiment on MKL-2, in the experiment with UISO and in the experiment on WaGa was “inactive” in each case. For the same compound, the Potency result in the experiment with C33A, in the experiment with CAOV3 and with CASKI was “inactive” throughout.

Regarding `CC/C(=C(/CC)c1ccc(O)cc1)c1ccc(O)cc1`, the figures for the max response in the experiment on KB-3-1 and in the experiment with NIH3T3 were -22.7% and -25.4%, respectively. Besides, the Potency result in the experiment on MCC-13, in the experiment with MCC-26, in the experiment with MKL-1, in the experiment with C33A, with CAOV3 and in the experiment on CASKI was “inactive” throughout. For the same compound, in the experiment on Es-2, the Potency result is “inactive”.

Regarding `CCCCOc1cc(C(=O)NCCN(CC)CC)c2ccccc2n1`, the Potency result with TAB165, with MCC-13, in the experiment on MCC-26, in the experiment with MKL-1, in the experiment with C33A and in the experiment on CASKI was “inactive” each time. Further, the figures for the max response in the experiment with HaCat [1] and in the experiment on KB-3-1 were 2.41% and 0.155%, respectively.

As to `CC(C)C[C@H]1C(=O)N2CCC[C@H]2[C@]2(O)O[C@](NC(=O)[C@@H]3C=C4c5cccc6[nH]c(Br)c(c56)C[C@H]4N(C)C3)(C(C)C)C(=O)N12`, in the experiment with KB-3-1, the max response was 3.47%.

`CCCSS/C(CCO)=C(\C)N(C=O)Cc1cnc(C)nc1N`: the max response with KB-3-1 was 33.8%. In addition, the Potency with MCC-26 was 26.6 µM (active); in the experiment with MKL-1, 21.1 µM (active); in the experiment on MKL-2, 6.68 µM (active); with UISO, 29.9 µM (active). The Potency entry in the experiment with C33A, with CAOV3 and with CASKI was “inactive” throughout.

Take `Oc1c(I)cc(Cl)c2cccnc12`: the Potency is 12.6 µM (active) in the experiment with TAB165, 7.5 µM (active) in the experiment on MKL-2, 16.8 µM (active) in the experiment on UISO and 23.7 µM (active) with WaGa. The Potency entry in the experiment with W2, with CAOV3 and in the experiment on CASKI was “inactive” each time. Further, the outcome in the experiment with HaCat [1] and in the experiment on HACAT [2] was inactive. The max response in the experiment on KB-3-1 was -8.86%.

As for `C[C@@H]1CN(CCCn2c3ccccc3c3ccccc32)C[C@H](C)N1`, the Potency in the experiment on TAB165 is 7.08 µM (active); in the experiment with W2, 2.39 µM (active); in the experiment with C33A it was 22.4 µM (active). Besides, the max response in the experiment on KB-3-1 was 0.54%. Besides, the Potency result in the experiment with MCC-26 was “inactive”.

On to `CCOC(=O)/C=C(C)/C=C/C=C(C)/C=C/c1c(C)cc(OC)c(C)c1C`, for which, in the experiment on HACAT [2], the result was inactive. In addition, the Potency result with MCC-13, with MCC-26, in the experiment with C33A, in the experiment on CAOV3, with CASKI and in the experiment on Es-2 was “inactive” throughout.

In the case of `NCCC(O)(P(=O)(O)O)P(=O)(O)O`, the Potency entry in the experiment on TAB165, in the experiment on W2, in the experiment with MCC-13, in the experiment on MCC-26, in the experiment on MKL-1 and with MKL-2 was “inactive” throughout. The Potency result in the experiment with UISO, in the experiment with WaGa, in the experiment on C33A, with CAOV3, in the experiment on CASKI and in the experiment on Es-2 was “inactive” in each case. Moreover, the compound was classed as inactive with HACAT [2].

In the case of `CCCCC1=NC2(CCCC2)C(=O)N1Cc1ccc(-c2ccccc2-c2nn[nH]n2)cc1`, the result in the experiment with HACAT [2] and in the experiment on HEK293T was inactive. The Potency entry in the experiment on MCC-13, in the experiment on MCC-26, with MKL-1, with MKL-2, in the experiment on UISO and in the experiment on WaGa was “inactive” throughout. The Potency result with C33A, in the experiment on CAOV3, with CASKI and in the experiment with Es-2 was “inactive” throughout.

As for `CC(=O)OCC(=O)NCCCOc1cccc(CN2CCCCC2)c1`, the Potency result in the experiment on TAB165, with W2, in the experiment with MCC-13, with MCC-26, in the experiment on MKL-1 and in the experiment with MKL-2 was “inactive” throughout. For the same compound, the Potency entry in the experiment on UISO, in the experiment on WaGa, in the experiment with C33A, with CAOV3, in the experiment on CASKI and with Es-2 was “inactive” in each case. Moreover, the call with HEK293T was inactive.

Take `C[N+]1(CCCCC[N+]2(C)CCCC2)CCCC1`: the Potency entry with TAB165 and in the experiment with W2 was “inactive” each time. Further, the max response in the experiment on KB-3-1 is 15%.

On to `O=C1CCC(c2ccc(-n3ccnc3)cc2)=NN1`, for which the Potency result in the experiment on TAB165 and in the experiment with W2 was “inactive” throughout. The max response with KB-3-1 was 11.9%.

Consider `N[C@H](CO)C(=O)O`, for which the Potency entry in the experiment on TAB165 and in the experiment with W2 was “inactive” throughout. The max response in the experiment on KB-3-1 is -2.03%.

Turning to `Nc1ccc(C(=O)O)cc1`, the Potency entry with TAB165, with W2, in the experiment with MCC-13, in the experiment on MCC-26, in the experiment with MKL-1 and with MKL-2 was “inactive” throughout. Further, the Potency entry in the experiment on UISO, in the experiment on WaGa, with C33A, in the experiment with CAOV3, in the experiment with CASKI and in the experiment with Es-2 was “inactive” each time. Besides, the result in the experiment on HACAT [2] and with HEK293T was inactive.

`C[C@@H]1C(=O)NC2=Nc3cccc(Cl)c3CN21`: the Potency entry in the experiment with TAB165 and in the experiment with W2 was “inactive” in each case. Besides, the max response in the experiment with KB-3-1 is -2.45%.

Take `Nc1nc2ncc(CNc3ccc(C(=O)N[C@@H](CCC(=O)O)C(=O)O)cc3)nc2c(=O)[nH]1`: the result with HEK293T was inactive. The Potency entry in the experiment on MCC-13, with MCC-26, with MKL-1, in the experiment with MKL-2, in the experiment with UISO and in the experiment on WaGa was “inactive” each time. Besides, the Potency result in the experiment on C33A, in the experiment on CAOV3, in the experiment with CASKI and with Es-2 was “inactive” each time.

Turning to `C1CCc2nnnn2CC1`, the Potency result with TAB165 and with W2 was “inactive” each time. The max response in the experiment on KB-3-1 is 18.9%.
